9 compounds from PubChem BioAssay can be followed below.

The source made the active and inactive calls.

The nature of assay [1]: small molecules captured by biotinylated probe aFSTL3 – biochemical, small-molecule microarray, fluorescence 635/667, stem cell growth factor project, primary screen (AID 1064).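 Also: measures binding of the biotinylated anti-FSTL3 antibody to printed compounds.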 The following applies: higher = more signal.
Assay [2] in a line: binders from COS7 lysate, DM2A8 probe, primary screen, torsin A project, cell lysate, small-molecule microarray, fluorescence 635/667 (AID 1065). The following applies: higher = more signal, COS7 lysate expressing mutant human TOR1A.
Assay [3] in a line: small molecules captured by biotinylated probe aFGF2 – biochemical, small-molecule microarray, fluorescence 635/667, stem cell growth factor project, primary screen (AID 1067).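 Also: measures binding of biotinylated aFGF2 protein to printed compounds on slides; z-score merges feature fluorescence and signal-to-noise across triplicate slides.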 The following applies: higher = more signal.
A short description of assay [4]: small molecules captured by biotinylated probe aFGF10 – biochemical, small-molecule microarray, fluorescence 635/667, stem cell growth factor project, primary screen (AID 1071).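 Also: score merges 667 nm spot intensity and signal to noise from triplicate slides.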 The following applies: higher = more signal.
In assay [5] the target is Neurogenic locus notch homolog protein 2 (Homo sapiens) (UniProt Q04721). The assay is described as follows: small molecules binding Notch2 protein – biochemical, small-molecule microarray, 635 nm fluorescence, stem cell growth factors, primary screen (AID 1073). The following applies: higher = more signal.
Assay [6] has as its target Pro-neuregulin-1, membrane-bound isoform (Homo sapiens) (UniProt Q02297). The assay is described as follows: small molecules binding neuregulin-1 protein – biochemical, small-molecule microarray, fluorescence 635/667, psychiatric disease protein project, primary screen (AID 1075).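 Also: score combines 667 nm spot fluorescence with signal to noise.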 The following applies: NRG1 binding, 635 nm fluorescence, higher = more signal.
For assay [7], the system named is Neuregulin-1 EGF-like domain. The experiment in a line: small molecules binding NRG1 EGF domain – biochemical, small-molecule microarray, 635 nm fluorescence, primary screen (AID 1081).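 Also: binding of the protein to compounds printed on small-molecule microarray slides.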 Conditions: higher = more signal.
The nature of assay [8]: FRG1 expression reporter modulators in myotubes – cell-based, C2C12 myotubes, firefly/Renilla luciferase, luminescence, FRG1 inhibition for FSHD, primary screen (AID 1084). Conditions: FRG1 promoter luciferase, higher = more signal, called active from +8 up or from −8 down.
Assay [9] is described as follows: small molecules captured by biotinylated probe aFST – biochemical, small-molecule microarray, fluorescence 635/667, stem cell growth factor project, primary screen (AID 1086).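 Also: score merges 667 nm fluorescence with signal-to-noise of each printed compound spot.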 The following applies: higher = more signal.
A short description of assay [10]: binders of probe aHhip on microarray, primary screen, stem cell growth factor project, biochemical, small-molecule microarray, fluorescence 635/667 (AID 1087).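 Also: score merges spot fluorescence at 667nm with spot signal to noise ratio.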 The following applies: higher = more signal.
Assay [11] has as its system PRMT1 (protein arginine N-methyltransferase 1). The experiment in a line: small molecules binding arginine methyltransferase PRMT1 – biochemical, small-molecule microarray, 635 nm fluorescence, primary screen (AID 1088).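 Also: binding of Prmt1 protein to compounds spotted on small-molecule microarray slides.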 Conditions: higher = more signal.
Assay [12] in a line: growth effects on S. cerevisiae YJM789 – YJM789 clinical isolate, OD600, 24 h, basal, primary screen (AID 1089).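 Also: growth of clinical yeast isolate S. cerevisiae YJM 789 seeded 1000 cells per well; test concentration not given here.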 Conditions: higher = more signal, called active from +8 up or from −8 down.
Assay [13] can be described thus: S. pombe growth modifiers, basal conditions – strain 972, OD600, 24 h, no modulator, primary screen (AID 1090).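 Also: basal condition with compound alone and no growth modifier present; test concentration not given here.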 The following applies: S. pombe 972 growth, higher = more signal, called active from +8 up or from −8 down.
Assay [14] in a line: budding yeast growth modifiers under rapamycin – strain BY4716, OD600, 96 h, primary screen (AID 1091). Also: test concentration not given here. The following applies: S. cerevisiae BY4716 + rapamycin, higher = more signal, called active from +8 up or from −8 down.
In assay [15] the target is Torsin-1A-interacting protein 2 (Homo sapiens) (UniProt Q8NFQ8). The experiment in a line: small molecules binding lysate-expressed LULL1 – cell lysate, human LULL1 lysate, 635/667 nm fluorescence, primary screen (AID 1092).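 Also: probe is lysate of COS7 cells overexpressing human LULL1; score merges per-feature 667 nm fluorescence with signal-to-noise.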 Conditions: small-molecule microarray, hLULL1 lysate binding, 635 nm fluorescence; higher = more signal.
A short description of assay [16]: optical density change of DRC41 E. coli – strain DRC41, OD650, 24 h, E. coli filamentation project, primary screen (AID 1093).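 Also: MC1000 strain lacking acrAB efflux and sulA so SOS filamentation is blocked; test concentration not given here.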 The following applies: E. coli DRC41 growth, higher = more signal, called active from +8 up or from −8 down.
A short description of assay [17]: probe aLefty2 binding to arrayed compounds – biochemical, biotinylated probe, 635/667 nm fluorescence, primary screen (AID 1094).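 Also: score merges spot fluorescence near 667 nm with spot signal-to-noise ratio.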 Conditions: small-molecule microarray, higher = more signal.
For assay [18], the system named is Noggin (protein binding on small-molecule microarray). The experiment in a line: small molecules binding Noggin protein – biochemical, 635/667 nm fluorescence, primary screen (AID 1095).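 Also: score merges 667 nm feature fluorescence with signal to noise over triplicate slides.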 The following applies: 635 nm fluorescence, higher = more signal.
For assay [19], the target named is Neurogenic locus notch homolog protein 3 (Homo sapiens) (UniProt Q9UM47). The assay is described as follows: small molecules binding NOTCH3 protein – biochemical, 635/667 nm fluorescence, primary screen (AID 1096). Conditions: small-molecule microarray, 635 nm fluorescence, higher = more signal.
The nature of assay [20]: probe aEGFR binding to arrayed compounds – biochemical, biotinylated probe, 635/667 nm fluorescence, primary screen (AID 1097).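 Also: probe is a biotinylated anti-EGFR antibody binding compounds printed on slides; score combines fluorescence near 667 nm and signal to noise of each spot.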 Conditions: small-molecule microarray, higher = more signal.

Pro-neuregulin-1, membrane-bound isoform (Homo sapiens), sequence (Q02297 whole entry, looked up, the tested form may be a part, canonical isoform): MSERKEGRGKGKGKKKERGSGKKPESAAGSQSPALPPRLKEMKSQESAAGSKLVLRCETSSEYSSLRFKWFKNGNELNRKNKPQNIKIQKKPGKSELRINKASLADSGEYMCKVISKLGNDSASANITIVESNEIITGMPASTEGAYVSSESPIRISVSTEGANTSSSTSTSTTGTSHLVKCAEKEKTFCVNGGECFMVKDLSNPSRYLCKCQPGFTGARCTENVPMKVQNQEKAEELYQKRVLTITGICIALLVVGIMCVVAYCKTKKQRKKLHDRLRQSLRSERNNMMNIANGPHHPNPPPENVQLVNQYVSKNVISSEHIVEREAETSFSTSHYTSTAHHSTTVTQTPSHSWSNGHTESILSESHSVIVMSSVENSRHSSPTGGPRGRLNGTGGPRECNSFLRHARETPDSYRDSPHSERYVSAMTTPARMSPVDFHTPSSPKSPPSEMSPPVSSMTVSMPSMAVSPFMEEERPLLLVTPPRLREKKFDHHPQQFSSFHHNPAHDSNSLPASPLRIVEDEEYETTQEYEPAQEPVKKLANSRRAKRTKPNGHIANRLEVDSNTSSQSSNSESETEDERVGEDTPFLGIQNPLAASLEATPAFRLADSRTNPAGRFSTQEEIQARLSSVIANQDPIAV
Neurogenic locus notch homolog protein 2 (Homo sapiens), sequence (Q04721 whole entry, looked up, canonical isoform): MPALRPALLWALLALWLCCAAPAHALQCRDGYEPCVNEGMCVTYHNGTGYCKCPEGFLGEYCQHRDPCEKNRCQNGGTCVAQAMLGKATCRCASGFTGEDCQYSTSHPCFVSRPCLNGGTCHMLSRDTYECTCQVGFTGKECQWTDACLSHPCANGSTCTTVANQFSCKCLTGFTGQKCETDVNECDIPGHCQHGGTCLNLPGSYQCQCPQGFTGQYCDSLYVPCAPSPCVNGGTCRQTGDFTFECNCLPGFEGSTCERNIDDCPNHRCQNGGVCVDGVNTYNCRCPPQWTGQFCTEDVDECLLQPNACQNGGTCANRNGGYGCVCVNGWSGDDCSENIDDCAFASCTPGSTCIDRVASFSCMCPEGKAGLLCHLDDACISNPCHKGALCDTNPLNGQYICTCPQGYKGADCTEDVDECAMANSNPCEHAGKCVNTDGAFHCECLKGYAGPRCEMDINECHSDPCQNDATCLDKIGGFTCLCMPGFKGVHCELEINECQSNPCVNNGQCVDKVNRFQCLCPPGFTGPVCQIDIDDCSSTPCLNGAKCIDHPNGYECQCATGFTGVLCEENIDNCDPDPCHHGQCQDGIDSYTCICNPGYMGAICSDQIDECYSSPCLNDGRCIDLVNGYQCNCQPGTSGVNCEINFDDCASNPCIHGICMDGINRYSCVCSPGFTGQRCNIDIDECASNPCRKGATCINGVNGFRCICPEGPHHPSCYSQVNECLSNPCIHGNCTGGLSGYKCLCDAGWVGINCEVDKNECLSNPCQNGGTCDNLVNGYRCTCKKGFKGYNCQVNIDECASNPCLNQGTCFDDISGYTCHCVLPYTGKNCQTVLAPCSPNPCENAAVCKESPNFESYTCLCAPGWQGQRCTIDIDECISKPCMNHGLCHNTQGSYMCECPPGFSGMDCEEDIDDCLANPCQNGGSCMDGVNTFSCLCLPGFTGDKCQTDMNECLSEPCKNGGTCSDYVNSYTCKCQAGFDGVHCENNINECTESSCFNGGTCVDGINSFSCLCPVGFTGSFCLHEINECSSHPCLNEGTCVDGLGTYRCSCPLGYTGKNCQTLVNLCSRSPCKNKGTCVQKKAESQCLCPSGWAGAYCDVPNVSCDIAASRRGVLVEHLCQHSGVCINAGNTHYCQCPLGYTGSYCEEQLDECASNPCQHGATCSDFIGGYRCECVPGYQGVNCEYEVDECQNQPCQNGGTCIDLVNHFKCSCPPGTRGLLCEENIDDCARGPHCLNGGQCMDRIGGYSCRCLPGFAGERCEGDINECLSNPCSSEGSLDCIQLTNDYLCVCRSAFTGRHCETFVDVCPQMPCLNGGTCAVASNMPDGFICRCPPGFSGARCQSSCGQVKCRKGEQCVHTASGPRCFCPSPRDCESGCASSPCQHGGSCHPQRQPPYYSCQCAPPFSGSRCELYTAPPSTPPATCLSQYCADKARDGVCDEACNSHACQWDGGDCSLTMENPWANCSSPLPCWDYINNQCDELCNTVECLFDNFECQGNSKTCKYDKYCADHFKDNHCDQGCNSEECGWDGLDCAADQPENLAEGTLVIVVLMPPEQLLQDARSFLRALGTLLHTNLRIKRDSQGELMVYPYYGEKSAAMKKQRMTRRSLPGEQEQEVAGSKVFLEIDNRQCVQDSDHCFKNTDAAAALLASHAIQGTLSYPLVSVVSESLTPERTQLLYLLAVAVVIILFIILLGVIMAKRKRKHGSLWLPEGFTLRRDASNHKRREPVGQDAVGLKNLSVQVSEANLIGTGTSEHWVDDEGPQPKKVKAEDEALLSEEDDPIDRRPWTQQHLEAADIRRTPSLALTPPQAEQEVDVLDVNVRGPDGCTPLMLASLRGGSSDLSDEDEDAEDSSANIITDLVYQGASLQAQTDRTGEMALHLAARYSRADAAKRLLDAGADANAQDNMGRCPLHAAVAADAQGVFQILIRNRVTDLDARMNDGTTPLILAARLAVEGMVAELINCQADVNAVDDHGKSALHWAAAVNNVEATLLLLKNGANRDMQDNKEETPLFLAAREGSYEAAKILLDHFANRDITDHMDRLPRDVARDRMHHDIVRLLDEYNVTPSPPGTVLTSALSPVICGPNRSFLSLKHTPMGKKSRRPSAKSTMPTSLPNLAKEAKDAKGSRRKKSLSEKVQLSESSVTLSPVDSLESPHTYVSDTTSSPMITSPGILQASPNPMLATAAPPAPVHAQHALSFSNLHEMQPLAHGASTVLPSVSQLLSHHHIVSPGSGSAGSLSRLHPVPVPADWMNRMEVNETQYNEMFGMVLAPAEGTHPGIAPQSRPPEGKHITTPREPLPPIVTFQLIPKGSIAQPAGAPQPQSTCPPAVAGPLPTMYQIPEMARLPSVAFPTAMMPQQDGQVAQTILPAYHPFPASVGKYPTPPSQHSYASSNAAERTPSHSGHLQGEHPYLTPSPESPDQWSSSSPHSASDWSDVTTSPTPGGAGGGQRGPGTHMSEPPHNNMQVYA
Torsin-1A-interacting protein 2 (Homo sapiens), sequence (Q8NFQ8 whole entry, looked up): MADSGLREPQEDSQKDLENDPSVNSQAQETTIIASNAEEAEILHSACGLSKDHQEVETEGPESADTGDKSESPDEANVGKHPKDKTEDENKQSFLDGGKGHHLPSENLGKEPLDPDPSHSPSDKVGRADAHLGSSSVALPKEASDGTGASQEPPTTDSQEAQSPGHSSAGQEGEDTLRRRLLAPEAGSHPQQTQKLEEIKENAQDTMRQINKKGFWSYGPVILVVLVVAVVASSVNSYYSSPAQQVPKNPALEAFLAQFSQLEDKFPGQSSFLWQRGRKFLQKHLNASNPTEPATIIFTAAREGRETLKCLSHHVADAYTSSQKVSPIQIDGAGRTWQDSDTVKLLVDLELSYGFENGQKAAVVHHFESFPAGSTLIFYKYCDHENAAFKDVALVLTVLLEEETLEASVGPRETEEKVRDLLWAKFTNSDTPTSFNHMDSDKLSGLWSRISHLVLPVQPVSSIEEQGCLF

Take `C=CCN1C(=O)[C@@]2(O[C@@H](CCn3cc([C@H](O)c4ccccc4)nn3)[C@H]([Si](C)(C)c3ccc(OC)cc3)[C@H]2C)c2cc(N3CCC3=O)ccc21`: the composite z-score in assay [1] was 0.211; in [2] it was 0.175; in assay [3] it was -0.0894; in [4], 0.383; in [5] it was -0.496; in assay [6], 0.997. Besides, the composite z-score in [7] was 1.25; in assay [9], -0.259; in assay [10], -0.13; in [11], 0.467; in [15], 1.03; in assay [17], -0.11. Besides, the composite z-score in assay [18] was 0.711; in assay [19], -0.681; in assay [20], -0.183. Moreover, the z-score in [8] was -1.88 (inactive); in assay [12], 1.38 (inactive); in [13] it was 0.95 (inactive); in assay [14], 2.37 (inactive); in assay [16], 0.456 (inactive).

For the compound `O=C1OCC=C[C@H]2OC34C=CCN(Cc5ccccc5)C(=O)[C@H]3N(CCCCCCO)C(=O)[C@@H]4[C@@H]12` (stereo not given in full), the composite z-score in [1] is 0.329; in assay [2] it was -0.443; in assay [3], -0.191; in [4] it was -0.0166; in assay [5], -0.812; in assay [6] it was 0.273. Besides, the composite z-score is 1.12 in assay [7]; -0.474 in assay [9]; -0.249 in assay [10]; -0.325 in assay [11]; 1.76 in assay [15]; 0.0124 in assay [17]. For the same compound, the composite z-score is -0.742 in [18], -0.153 in assay [19] and -0.159 in [20]. The z-score in assay [8] is -0.843 (inactive); in assay [12], -0.997 (inactive); in [13] it was 0.0262 (inactive); in assay [14], -1.53 (inactive); in [16], 2.11 (inactive).

For the compound `C=CCC(OC(C)=O)[C@@H]1[C@@H](N(Cc2cc3ccccc3o2)C(=O)Cc2ccc(F)cc2)c2cc(OCCCO)ccc2N1C(=O)c1ccc2ccccc2c1` (stereo not given in full), the composite z-score is -0.0245 in assay [1]; -0.186 in [2]; -0.116 in assay [3]; -0.121 in assay [4]; -0.367 in assay [5]; -0.32 in assay [6]. Moreover, the composite z-score in [7] was -0.432; in assay [9] it was 0.45; in [10], -0.0994; in [11] it was -0.381; in [15], -0.383; in assay [17], -0.0708. The values for the composite z-score in [18], in assay [19] and in assay [20] were 0.437, -0.44 and -0.112, respectively. Besides, the z-score was -1.92 (inactive) in assay [8]; -0.313 (inactive) in [12]; 0.716 (inactive) in [13]; -0.538 (inactive) in assay [14]; -1.07 (inactive) in [16].

Regarding `COc1ccc(-c2cc3c(c(CCc4ccccc4)n2)[Si](C(C)C)(C(C)C)OC3)cn1`, the composite z-score in assay [1] was -0.33; in assay [2], 0.239; in [3], -0.0537; in assay [4], 0.0473; in assay [5], 0.247; in assay [6], -0.352. The composite z-score in [7] was 0.197; in [9] it was 0.21; in assay [10], 0.113; in [11], -0.876; in assay [15], 0.781; in assay [17] it was -0.248. Further, the composite z-score in [18] is 0.325; in [19], 0.312; in [20] it was -0.0828. Besides, the z-score in [8] is 0.943 (inactive); in [12] it was 0.275 (inactive); in [13], -0.726 (inactive); in assay [14], 0.333 (inactive); in assay [16], -0.43 (inactive).

Consider `COC(=O)[C@@]1(Cc2ccc(F)cc2)[C@H]2c3cc(C(=O)N(C)C)n(Cc4cc(F)cc5c4OCOC5)c3C[C@H]2CN1C(=O)c1ccccc1`, for which the composite z-score is 0.149 in [1]; 0.199 in [2]; -0.0002 in assay [3]; 0.964 in assay [4]; 1.56 in [5]; 1.81 in [6]. The composite z-score in assay [7] was 1.27; in [9], 1.03; in assay [10], -0.319; in assay [11] it was 1.17; in assay [15], 3.32; in assay [17], 0.44. The composite z-score stood at 0.378 in assay [18], 1.04 in assay [19] and 0.118 in assay [20]. The z-score is -1.82 (inactive) in assay [8]; -1.23 (inactive) in [12]; 0.446 (inactive) in [13]; 1.78 (inactive) in assay [14]; -0.375 (inactive) in assay [16].

As for `CC[C@H]1C2=C3C(CC[C@H]4C(OCc5ccc(F)cc5C(F)(F)F)OC[C@](C)([C@@H]34)N(C(=O)OC(C)(C)C)C2)C(COC)C1COC` (stereo not given in full), the composite z-score is -0.117 in assay [1]; -0.281 in assay [2]; 0.0253 in assay [3]; 0.0921 in assay [4]; 0.84 in assay [5]; 0.336 in assay [6]. The composite z-score was -0.0151 in assay [7]; 0.857 in [9]; -0.329 in assay [10]; -0.728 in [11]; 1.68 in assay [15]; 0.0392 in assay [17]. Besides, the composite z-score was -0.207 in [18], 0.949 in assay [19] and -0.113 in [20]. The z-score in [8] was 1.18 (inactive); in [12], 0.242 (inactive); in [13], 0.78 (inactive); in [14], 0.153 (inactive); in [16] it was -0.773 (inactive).

For `COC(=O)[C@@]1(Cc2ccc(OC)cc2)[C@H]2c3cc(C(=O)N4CCCC4)n(Cc4cccc5ccccc45)c3C[C@H]2CN1C(=O)c1ccccc1`, the composite z-score in assay [1] was 0.176; in [2] it was -0.214; in assay [3] it was 0.401; in assay [4] it was 0.672; in [5], 1.8; in [6] it was 1.42. For the same compound, the composite z-score is 0.831 in assay [7]; 0.849 in assay [9]; -0.115 in assay [10]; -0.88 in assay [11]; 3.02 in assay [15]; 0.0082 in [17]. Moreover, the composite z-score amounted to 0.15 in [18], 0.981 in assay [19] and 0.087 in assay [20]. Also, the z-score in [8] was -0.404 (inactive); in assay [12], 0.221 (inactive); in assay [13], 1.82 (inactive); in assay [14] it was 2.29 (inactive); in [16], 0.0929 (inactive).

Regarding `COC(=O)Cn1c(C(=O)N(C)C)cc2c1C[C@H]1CN(C(=O)c3ccccc3)[C@@](Cc3ccc(F)cc3)(C(=O)OC)[C@@H]21`, the composite z-score in assay [1] was 0.0501; in [2], -0.152; in assay [3], 0.154; in assay [4], 1.24; in assay [5], 1.65; in assay [6], 0.88. The composite z-score in assay [7] was 1.13; in assay [9], 0.114; in assay [10], -0.15; in assay [11], -0.397; in [15], 2.81; in [17], 0.639. In addition, the composite z-score in assay [18] is -0.327; in assay [19], 0.104; in assay [20], 0.561. Further, the z-score in assay [8] is -0.438 (inactive); in [12] it was 1.28 (inactive); in [13], 1.42 (inactive); in assay [14], 1.61 (inactive); in assay [16], -0.581 (inactive).

Turning to `COC(=O)C(CC#Cc1ccc2c(c1)[C@]1(C(=O)N2)[C@H](C(=O)N2CCN(c3ncccn3)CC2)[C@H]2C(=O)O[C@H](c3ccccc3)[C@H](c3ccccc3)N2[C@@H]1c1ccc(OCCO)cc1)C(=O)OC`, the composite z-score in assay [1] is -0.448; in assay [2], 1.21; in [3], -0.0768; in assay [4] it was 0.554; in assay [5], 1.16; in assay [6], 1.67. Also, the composite z-score was 1.26 in assay [7]; 0.38 in [9]; -0.0296 in [10]; 1.53 in assay [11]; 2.76 in assay [15]; 0.0008 in assay [17]. The figures for the composite z-score in assay [18], in assay [19] and in assay [20] were 1.3, 1.02 and -0.0177, respectively. For the same compound, the z-score is 1.97 (inactive) in assay [8]; 3.19 (inactive) in [12]; 2.13 (inactive) in assay [13]; 5.67 (inactive) in [14]; 0.54 (inactive) in [16].
